# Assay results published in the supplement of paper PMC11732987, “Enantioselective OTUD7B fragment discovery through chemoproteomics screening and high-throughput optimisation” (Communications Chemistry, 2025).
# Unmarked numbers belong to inactive results.
# Key:
# Assay in all cases: log2 ratio of Biotin-Ahx-Ub-VS probe labelling (fragment/DMSO); higher = less target engagement (more negative = stronger competition), active = hit call of the paper (q ≤ 0.05, log2 ratio ≤ -1)
# Conditions in all cases: compound concentration: 200 uM; treatment time: 3 h
# [1] = target: T1, OTUD6B (UniProt Q8N6M0)
# T1 sequence (whole entry): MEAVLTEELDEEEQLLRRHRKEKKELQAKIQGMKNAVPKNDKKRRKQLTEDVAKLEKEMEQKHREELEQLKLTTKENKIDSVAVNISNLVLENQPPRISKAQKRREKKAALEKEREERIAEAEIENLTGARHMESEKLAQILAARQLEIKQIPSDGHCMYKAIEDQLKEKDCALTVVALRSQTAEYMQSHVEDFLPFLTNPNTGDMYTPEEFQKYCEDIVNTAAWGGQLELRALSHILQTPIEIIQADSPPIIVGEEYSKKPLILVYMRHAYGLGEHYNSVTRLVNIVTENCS
# How it was run: (§1)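 In triplicate, 495 µg of HEK293T lysate per sample was incubated with fragment at 200 µM or vehicle for 3 h. Biotin-Ahx-Ub-VS was then added to 0.5 µM final for 1 h, and labelled DUBs were captured with NeutrAvidin, digested with LysC and trypsin, and measured by diaPASEF LC-MS/MS. Data are average log2 fragment/vehicle ratios by unpaired t-test from global-median-normalised Spectronaut label-free quantities, restricted to proteins with ≥2 unique peptides.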
# [2] = target: T2, OTUD7B (UniProt Q6GQQ9)
# T2 sequence (whole entry): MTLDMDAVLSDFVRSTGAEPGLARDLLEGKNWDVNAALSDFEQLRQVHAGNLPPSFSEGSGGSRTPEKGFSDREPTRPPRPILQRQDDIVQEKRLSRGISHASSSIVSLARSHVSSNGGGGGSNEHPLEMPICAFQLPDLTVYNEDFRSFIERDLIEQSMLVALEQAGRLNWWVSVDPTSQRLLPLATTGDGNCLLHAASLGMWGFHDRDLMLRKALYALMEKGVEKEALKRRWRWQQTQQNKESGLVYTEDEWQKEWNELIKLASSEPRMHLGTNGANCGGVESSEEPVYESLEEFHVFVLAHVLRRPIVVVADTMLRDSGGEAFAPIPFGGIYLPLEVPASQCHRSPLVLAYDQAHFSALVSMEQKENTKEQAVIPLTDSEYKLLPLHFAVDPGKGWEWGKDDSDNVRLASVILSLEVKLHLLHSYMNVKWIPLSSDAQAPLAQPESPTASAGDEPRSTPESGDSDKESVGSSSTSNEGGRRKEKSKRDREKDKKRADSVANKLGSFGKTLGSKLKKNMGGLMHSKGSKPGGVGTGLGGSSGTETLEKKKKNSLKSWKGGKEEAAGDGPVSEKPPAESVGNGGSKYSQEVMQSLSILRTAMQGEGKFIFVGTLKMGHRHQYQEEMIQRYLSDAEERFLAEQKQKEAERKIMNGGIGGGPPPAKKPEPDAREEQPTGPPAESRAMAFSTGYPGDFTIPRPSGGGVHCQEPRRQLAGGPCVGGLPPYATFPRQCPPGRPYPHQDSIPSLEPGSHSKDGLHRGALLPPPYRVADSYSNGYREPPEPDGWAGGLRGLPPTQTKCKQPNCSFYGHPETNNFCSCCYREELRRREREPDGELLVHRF
# How it was run: as §1
# [3] = target: PRPF8 (UniProt Q6P2Q9)
# How it was run: as §1
# [4] = target: T3, PSMD7 (UniProt P51665)
# T3 sequence (whole entry): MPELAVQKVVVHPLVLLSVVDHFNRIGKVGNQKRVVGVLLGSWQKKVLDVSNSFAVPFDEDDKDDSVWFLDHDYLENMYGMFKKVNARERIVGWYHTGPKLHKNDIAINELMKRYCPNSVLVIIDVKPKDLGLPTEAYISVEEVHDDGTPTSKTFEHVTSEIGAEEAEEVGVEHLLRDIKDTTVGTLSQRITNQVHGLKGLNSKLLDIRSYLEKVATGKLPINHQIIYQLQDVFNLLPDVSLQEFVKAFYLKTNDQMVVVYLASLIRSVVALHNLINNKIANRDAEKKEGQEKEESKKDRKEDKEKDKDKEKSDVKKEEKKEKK
# How it was run: as §1
# [5] = target: UCHL1 (UniProt P09936)
# How it was run: as §1
# [6] = target: T4, UCHL3 (UniProt P15374)
# T4 sequence (whole entry): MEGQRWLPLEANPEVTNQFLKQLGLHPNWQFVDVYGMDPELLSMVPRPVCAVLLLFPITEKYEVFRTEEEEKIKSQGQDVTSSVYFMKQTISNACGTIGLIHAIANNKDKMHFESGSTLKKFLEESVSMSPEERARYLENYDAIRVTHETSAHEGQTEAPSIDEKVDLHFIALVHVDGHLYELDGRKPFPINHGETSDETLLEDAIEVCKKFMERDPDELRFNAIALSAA
# How it was run: as §1
# [7] = target: T5, UCHL5 (UniProt Q9Y5K5)
# T5 sequence (whole entry): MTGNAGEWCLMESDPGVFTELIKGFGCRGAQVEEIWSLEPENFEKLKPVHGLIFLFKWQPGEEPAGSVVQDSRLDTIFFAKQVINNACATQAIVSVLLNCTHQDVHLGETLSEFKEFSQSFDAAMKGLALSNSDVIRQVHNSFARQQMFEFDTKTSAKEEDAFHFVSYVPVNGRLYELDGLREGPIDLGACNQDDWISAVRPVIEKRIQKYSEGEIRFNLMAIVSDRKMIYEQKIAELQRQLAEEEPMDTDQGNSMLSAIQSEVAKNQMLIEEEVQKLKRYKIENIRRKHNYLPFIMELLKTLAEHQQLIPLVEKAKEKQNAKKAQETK
# How it was run: as §1
# [8] = target: USP10 (UniProt Q14694)
# How it was run: as §1
# [9] = target: T6, USP15 (UniProt Q9Y4E8)
# T6 sequence (whole entry): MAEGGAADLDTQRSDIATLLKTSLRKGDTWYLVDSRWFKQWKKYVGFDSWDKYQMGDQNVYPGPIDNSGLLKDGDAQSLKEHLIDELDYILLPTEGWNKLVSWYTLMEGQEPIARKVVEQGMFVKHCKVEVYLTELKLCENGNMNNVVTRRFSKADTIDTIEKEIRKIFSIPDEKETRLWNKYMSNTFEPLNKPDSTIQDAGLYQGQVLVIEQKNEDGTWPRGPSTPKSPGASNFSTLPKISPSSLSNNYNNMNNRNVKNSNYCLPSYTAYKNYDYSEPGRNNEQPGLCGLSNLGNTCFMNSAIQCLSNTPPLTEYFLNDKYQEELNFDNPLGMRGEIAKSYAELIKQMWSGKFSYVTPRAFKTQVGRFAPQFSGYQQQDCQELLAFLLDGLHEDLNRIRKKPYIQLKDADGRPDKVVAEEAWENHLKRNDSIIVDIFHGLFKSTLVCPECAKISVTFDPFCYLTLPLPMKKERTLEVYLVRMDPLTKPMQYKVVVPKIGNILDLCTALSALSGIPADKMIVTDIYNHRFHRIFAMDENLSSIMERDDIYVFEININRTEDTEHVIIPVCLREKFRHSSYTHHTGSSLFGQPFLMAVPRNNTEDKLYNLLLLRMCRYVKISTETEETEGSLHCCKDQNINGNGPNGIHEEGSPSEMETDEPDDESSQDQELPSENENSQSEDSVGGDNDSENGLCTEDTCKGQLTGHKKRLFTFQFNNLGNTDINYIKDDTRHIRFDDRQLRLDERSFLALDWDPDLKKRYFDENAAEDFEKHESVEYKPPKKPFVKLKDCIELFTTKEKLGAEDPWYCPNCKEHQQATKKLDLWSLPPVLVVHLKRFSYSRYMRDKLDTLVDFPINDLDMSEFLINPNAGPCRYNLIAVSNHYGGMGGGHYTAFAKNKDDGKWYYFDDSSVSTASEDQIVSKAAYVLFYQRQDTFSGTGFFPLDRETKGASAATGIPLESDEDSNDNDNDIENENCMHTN
# How it was run: as §1
# [10] = target: USP16 (UniProt Q9Y5T5)
# How it was run: as §1
# USP16, sequence (Q9Y5T5 whole entry, looked up): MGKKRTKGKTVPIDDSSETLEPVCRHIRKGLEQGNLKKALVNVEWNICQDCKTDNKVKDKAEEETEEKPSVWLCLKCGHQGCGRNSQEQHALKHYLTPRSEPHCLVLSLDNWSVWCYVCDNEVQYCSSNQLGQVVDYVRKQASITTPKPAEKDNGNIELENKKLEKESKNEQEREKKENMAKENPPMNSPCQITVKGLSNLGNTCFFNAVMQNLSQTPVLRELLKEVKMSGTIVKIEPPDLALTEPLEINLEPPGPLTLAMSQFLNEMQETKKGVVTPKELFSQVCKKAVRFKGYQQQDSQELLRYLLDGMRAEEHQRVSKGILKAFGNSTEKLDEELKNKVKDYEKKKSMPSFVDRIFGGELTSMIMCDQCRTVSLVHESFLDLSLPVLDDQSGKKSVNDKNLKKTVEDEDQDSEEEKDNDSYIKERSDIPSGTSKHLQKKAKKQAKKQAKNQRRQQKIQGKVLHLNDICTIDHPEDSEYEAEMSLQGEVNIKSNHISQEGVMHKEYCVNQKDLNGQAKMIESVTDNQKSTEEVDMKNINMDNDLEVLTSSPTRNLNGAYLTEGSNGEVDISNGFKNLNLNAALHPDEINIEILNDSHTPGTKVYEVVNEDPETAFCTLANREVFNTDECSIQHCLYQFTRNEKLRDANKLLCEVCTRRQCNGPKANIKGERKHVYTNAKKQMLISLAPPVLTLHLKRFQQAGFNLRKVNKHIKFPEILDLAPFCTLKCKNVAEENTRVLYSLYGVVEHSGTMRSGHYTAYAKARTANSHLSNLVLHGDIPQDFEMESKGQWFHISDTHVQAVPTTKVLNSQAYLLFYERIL
# USP10, sequence (Q14694 whole entry): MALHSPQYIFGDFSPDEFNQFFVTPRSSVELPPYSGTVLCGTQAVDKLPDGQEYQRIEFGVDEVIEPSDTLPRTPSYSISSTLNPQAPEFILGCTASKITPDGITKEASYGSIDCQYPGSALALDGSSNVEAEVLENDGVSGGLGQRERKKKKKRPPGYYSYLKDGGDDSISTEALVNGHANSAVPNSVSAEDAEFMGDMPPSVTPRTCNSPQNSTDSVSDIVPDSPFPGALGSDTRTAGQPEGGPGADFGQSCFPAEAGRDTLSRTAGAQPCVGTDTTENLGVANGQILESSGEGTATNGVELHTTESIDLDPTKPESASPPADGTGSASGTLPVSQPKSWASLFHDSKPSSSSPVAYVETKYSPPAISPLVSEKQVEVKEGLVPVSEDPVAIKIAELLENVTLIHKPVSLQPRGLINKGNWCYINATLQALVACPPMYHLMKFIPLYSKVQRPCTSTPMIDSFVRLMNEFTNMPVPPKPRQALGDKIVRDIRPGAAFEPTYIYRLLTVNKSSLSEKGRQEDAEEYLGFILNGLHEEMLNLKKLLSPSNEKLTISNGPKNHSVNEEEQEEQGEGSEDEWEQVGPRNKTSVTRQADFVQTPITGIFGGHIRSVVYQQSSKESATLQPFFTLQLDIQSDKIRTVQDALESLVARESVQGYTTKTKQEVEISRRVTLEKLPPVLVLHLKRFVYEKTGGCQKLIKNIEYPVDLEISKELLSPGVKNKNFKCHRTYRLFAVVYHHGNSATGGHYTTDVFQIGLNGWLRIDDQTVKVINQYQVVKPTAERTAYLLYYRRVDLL
# UCHL1, sequence (P09936 whole entry, looked up): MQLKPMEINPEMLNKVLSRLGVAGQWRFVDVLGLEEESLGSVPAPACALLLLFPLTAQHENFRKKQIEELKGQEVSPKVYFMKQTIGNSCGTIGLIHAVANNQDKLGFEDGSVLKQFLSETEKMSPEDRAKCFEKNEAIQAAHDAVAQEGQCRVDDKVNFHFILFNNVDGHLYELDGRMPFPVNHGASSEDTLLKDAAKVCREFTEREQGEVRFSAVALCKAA
compound,measurement,setting,value
O=C(CCl)N1CC2(CCOCC2)C1,log2 ratio of Biotin-Ahx-Ub-VS probe labelling,[1],-0.202
same,log2 ratio of Biotin-Ahx-Ub-VS probe labelling,[2],-0.345
same,log2 ratio of Biotin-Ahx-Ub-VS probe labelling,[3],-0.426
same,log2 ratio of Biotin-Ahx-Ub-VS probe labelling,[4],-0.00344
same,log2 ratio of Biotin-Ahx-Ub-VS probe labelling,[5],-1.21 (active)
same,log2 ratio of Biotin-Ahx-Ub-VS probe labelling,[6],0.139
same,log2 ratio of Biotin-Ahx-Ub-VS probe labelling,[7],-0.253
same,log2 ratio of Biotin-Ahx-Ub-VS probe labelling,[8],-0.483
same,log2 ratio of Biotin-Ahx-Ub-VS probe labelling,[9],-0.212
same,log2 ratio of Biotin-Ahx-Ub-VS probe labelling,[10],-0.888
